Laboratory results as given in the supplement of paper PMC6555819.

Columns and labels:
Assay in all cases: PBM binding z-score (relative to random genomic background probes); higher = stronger binding; sequences stand for … in GC…GCGATTGACAGCGTAGAATGAAGG
[1] = tested on: RARg:RXRa (NR concentration 270 nM, RXRa partner concentration 90 nM)
Procedure, shortened: (§1)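 For binding z-scores, the reference was random background probes on custom Agilent 4×180K protein-binding microarrays. These arrays were incubated 1 h with ligand-free nuclear receptor dimers in PBS pH 7.4, 2% milk, 0.02% Triton X-100, 1 mM DTT, 0.2 mg/mL BSA and 0.4 mg/ml salmon testes DNA. Fluorescence was scanned after antibody detection of each partner (one per run) and regression-normalized.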

[2] = tested on: RARg homodimer (NR concentration 270 nM)
Procedure, shortened: as §1

[3] = tested on: RXRa DBDmut IVT, anti-RXR (DBD mutation: RXRa K156A/R161A, NR concentration 90 nM)
Procedure, shortened: as §1

[4] = tested on: RXRa homodimer (NR concentration 180 nM)
Procedure, shortened: as §1

[5] = tested on: THRa:RXRa (NR concentration 90 nM, RXRa partner concentration 90 nM)
Procedure, shortened: as §1

[6] = tested on: THRa homodimer (NR concentration 90 nM)
Procedure, shortened: as §1

[7] = tested on: VDR homodimer (NR concentration 270 nM)
Procedure, shortened: as §1

Row | Sequence | PBM binding z-score [1] | PBM binding z-score [2] | PBM binding z-score [3] | PBM binding z-score [4] | PBM binding z-score [5] | PBM binding z-score [6] | PBM binding z-score [7]
1 | CCTTACGGGTCACTGACAGGTTATAGCGTTTGGA | 5.75 | 4.55 | 1.73 | 5.06 | 2.76 | 0.417 | 1.2
2 | TCTCGGAGGACACTAAAGGTCAGAGCTCGACATC | 4.4 | 4.68 | 1.11 | 3.98 | 3.48 | 1.1 | 0.787
3 | TCTAGTTGGTCACGGAGGACACACACGACGGGTA | 1.55 | 2.32 | 0.501 | 0.864 | 1.83 | 1.27 | 0.76
4 | CCTACTGGGCCACGAAAGGCCATTGATTCAGTGA | 0.332 | 0.725 | -0.292 | -0.0677 | 1.15 | -0.457 | -0.271
5 | CTATGTAGGTCAAGGGGGTCATTCAGTTTGAAAG | 7.26 | 6.93 | 3.29 | 7.64 | 4.27 | 2.15 | 7.37
6 | GCTGCTAGGTCAACTGATGGTCAACTAAAGCTCG | 5.53 | 5.66 | 1.57 | 2.94 | 2.91 | 1.01 | 0.0813
7 | CTCGAAAGGTCGTGCTCAGATGAGTATACCAAAC | 4.06 | 3.84 | 1.66 | 4.62 | 2.22 | -0.171 | 1.15
8 | CCTGCGAGGTCATGGTCAGCTAATCTACAGTATG | 6.42 | 6.15 | 4.26 | 7.05 | 4.34 | 3.39 | 3.95
